In PubChem BioAssay (NCI):
About 83,000 compounds went through this panel and 20% of them were active in at least one assay; those are over-represented in the sample as a whole.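 Testing used 96-well plates and a 48-hour single-concentration exposure. Example: -40 means 40% of the starting cells died.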 Values without a mark were called inactive. Activity calls are given as the source filed them. The calls were made as follows: active = growth percent below 10; inactive = the rest.

Columns and labels:
Test in all cases: NCI-60 one-dose screen, 48 h (100 = growth as untreated, 0 = no growth, -100 = all killed)
Conditions in all cases: 10 µM unless noted
[1] = test system: NCI-H23 lung
[2] = test system: NCI-H226 lung
[3] = test system: NCI-H322M lung
[4] = test system: HOP-62 NSCLC
[5] = test system: NCI-H460 lung
[6] = test system: HOP-92 NSCLC
[7] = test system: NCI-H522 lung
[8] = test system: A549/ATCC NSCLC
[9] = test system: 786-0 renal
[10] = test system: COLO 205 colon
[11] = test system: DU-145 prostate
[12] = test system: K-562 leukemia
[13] = test system: MALME-3M melanoma
[14] = test system: MDA-MB-231 breast
[15] = test system: RXF 393 renal
[16] = test system: SF-268 CNS
[17] = test system: SF-295 CNS
[18] = test system: SF-539 CNS
[19] = test system: UACC-257 melanoma
[20] = test system: M14 melanoma

Row | SMILES | growth [1] | growth [2] | growth [3] | growth [4] | growth [5] | growth [6] | growth [7] | growth [8] | growth [9] | growth [10] | growth [11] | growth [12] | growth [13] | growth [14] | growth [15] | growth [16] | growth [17] | growth [18] | growth [19] | growth [20]
1 | Cc1cc2nc3c4ccccc4n(CCCN(C)C)c3nc2cc1C | -53.4% (active) | 4.65% (active) | -22.6% (active) | -0.831% (active) | -25.7% (active) | -18.2% (active) | -58.7% (active) | 6.71% (active) | 3.7% (active) | -86.3% (active) | 2.68% (active) | -4.14% (active) | -89.6% (active) | -23.4% (active) | -62.1% (active) | -38.6% (active) | -30.4% (active) | -69.4% (active) | -81.2% (active) | -74.4% (active)
2 | Cc1ccc(NCC(=O)Cn2cc(COc3ccc(C=Nc4cnc5ccccc5c4)cc3)nn2)cc1 | 109% | 105% | 103% | 102% | 130% | 116% | 104% | 103% | 107% | 114% | 119% | 102% | 102% | 107% | 125% | 123% | 107% | 104% | 105% | 105%
3 | O=C(N=Nc1c(O)[nH]c2ccc([N+](=O)[O-])cc12)c1ccc2nc(-c3ccccc3)[nH]c2c1 | 64.7% | 60.1% | 104% | 100% | 100% | 30.8% | 17.8% | 106% | 91.4% | 28.4% | 57.9% | 48.1% | 30.7% | 59.5% | 74.6% | 53.3% | 102% | 6.74% (active) | 84.6% | 83.8%
4 | CCCSc1nc(NCCc2c[nH]c3ccccc23)c(C#N)c(-c2ccccc2)n1 | 89.4% | 65.4% | 93.5% | 65.4% | 25% | 78.9% | 57.9% | 73.5% | 74.7% | 62.8% | 75.3% | 25.2% | 100% | 40.6% | 55.2% | 70.5% | 72.6% | 66.2% | 100% | 83.5%
5 | O=c1[nH]c2ccccc2cc1CSc1nccc(-c2ccc3ccccc3c2)n1 | 77.8% | 70.4% | 96% | 71.5% | 77% | 68.5% | 49.6% | 56.8% | 78.3% | 83.3% | 81% | 10.1% | 86.3% | 58.2% | 59.1% | 85.4% | 70.8% | 71.2% | 99.3% | 56.1%
6 | CN(C)c1ccnc(CNCCSC2(c3ccc(C(F)(F)F)cc3)c3ccccc3CCc3ccccc32)c1 | -31.8% (active) | -31.6% (active) | 8.82% (active) | -57.8% (active) | -80.5% (active) | -17.7% (active) | -82.6% (active) | -27.6% (active) | -6.83% (active) | -83.7% (active) | -3.51% (active) | -16.3% (active) | -91.8% (active) | -54.6% (active) | -88.3% (active) | 14.1% | -96.9% (active) | -97.6% (active) | -59.8% (active) | -75.6% (active)
7 | c1ccc(-c2csc(Nc3cccc(Nc4nc(-c5ccccc5)cs4)c3)n2)cc1 | 36.8% | 66.2% | 58.1% | 73% | 26.9% | 43.7% | 11.4% | 44.2% | 50.4% | 83.5% | 58.9% | 26.6% | 52.8% | 48% | 63.8% | 40.6% | 37.6% | 57.7% | 46.1% | 47.8%
8 | Cc1ccc([C@H]2C(C(=O)c3ccc(Cl)cc3)C3(N[C@@H]2c2ccccc2)C(=O)Nc2ccccc23)cc1 (stereo not given in full) | 44.1% | 45.5% | 55.4% | 44% | 45.8% | -3.21% (active) | 12.9% | 25.9% | 33.4% | 19.2% | 80.2% | 11.8% | 20.5% | 27.2% | 19% | 61.1% | 42.6% | 83.9% | 26.9% | 28.7%
9 | COc1ccc(N2N=C(c3ccc4c(c3)OCO4)CC2c2cccc(NC(=O)CCCNS(=O)(=O)c3ccc(F)cc3)c2)cc1 (stereo not given) | 73.7% | 67.2% | 76.1% | 82.4% | 50.6% | 90.4% | -7.84% (active) | 49.1% | 62.5% | 65.3% | 80.3% | 35.5% | 77.6% | 50.2% | 66.9% | 52.8% | 49.2% | 74.9% | 75.7% | 49.5%
10 | CC(=O)Nc1ccc(-c2nc3cc(-c4ccc(O)cc4)ccc3n2C)cc1 | 59.2% | 90.1% | 65.4% | 83.8% | 33.8% | 36.4% | 1.22% (active) | 69.7% | 50.3% | 71.3% | 54.9% | 15.5% | 68.4% | 53.4% | 66.7% | 68.1% | 47.1% | 49.2% | 80.8% | 63.9%
11 | CCN(CC)CCOc1ccc(Nc2ncc3cc(-c4ccc(O)c(C#N)c4)c(=O)n(C)c3n2)cc1 | 98% | 49.3% | 96.9% | 91.1% | 85.3% | -5.3% (active) | 83.1% | 94.8% | -51.2% (active) | 36.2% | 84.6% | -47.5% (active) | -95.5% (active) | 11.9% | 22.3% | 77.1% | 90.8% | 62.2% | 101% | 70.4%
12 | C/C(=N\N=C1/C(=O)Nc2ccccc21)c1ccc2c(c1)Nc1ccccc1S2 | 34.8% | 56.3% | 71.3% | 82.9% | 43.8% | 82.7% | 43.7% | 66.9% | 71.4% | 52.6% | 53.2% | 31.8% | 35.5% | 39% | 96.1% | 55.3% | 57.8% | 71.7% | 27.5% | 65%
13 | CCCCCCCCc1ccc(C(=O)Nc2ccc(C)cc2C(=O)O)cc1C | 99.6% | 89.4% | 99.3% | 96.2% | 92.7% | 99% | -0.59% (active) | 85.8% | 104% | 114% | 105% | 71.2% | 96.5% | 98.1% | 109% | 99.9% | 73.6% | 99.1% | 95% | 99.9%
14 | O=C(c1ccc(Cl)cc1)c1ccc(OCCCN2CCN(c3ccncc3)CC2)cc1 | 38.4% | 49.4% | 82.1% | 38.7% | 48.6% | 14.9% | 52.6% | 55.5% | 33.5% | -49.7% (active) | 62.1% | 1.45% (active) | -54.1% (active) | 17.2% | 32.8% | 73.2% | 17.6% | 16.7% | 42.4% | -36.2% (active)
15 | Nc1nc(C(F)(F)F)cs1 | 104% | 98.9% | 104% | 101% | 107% | 107% | 98.3% | 103% | 98.4% | 114% | 109% | 99.9% | 103% | 117% | 112% | 99.3% | 103% | 106% | 104% | 108%
